# From PMC7862700, “An all-to-all approach to the identification of sequence-specific readers for epigenetic DNA modifications on cytosine”
# How the values were obtained:
# Assay in all cases: DAPPL (digital affinity profiling via proximity ligation, sequencing); 10 mM Tris-HCl pH 7.5, 50 mM NaCl, 1 mM DTT, 4% glycerol, room temperature, 30 min; GST-TFs on glutathione beads, 16-mer random dsDNA library, 0.1% formaldehyde crosslink after washing; high values mean tight binding
# Conditions in all cases: protein: recombinant; tags: N-terminal GST; dsDNA, one strand shown
# FLI1 = target: T1, FLI1 (Homo sapiens, UniProt Q01543 1-452)
# T1 sequence: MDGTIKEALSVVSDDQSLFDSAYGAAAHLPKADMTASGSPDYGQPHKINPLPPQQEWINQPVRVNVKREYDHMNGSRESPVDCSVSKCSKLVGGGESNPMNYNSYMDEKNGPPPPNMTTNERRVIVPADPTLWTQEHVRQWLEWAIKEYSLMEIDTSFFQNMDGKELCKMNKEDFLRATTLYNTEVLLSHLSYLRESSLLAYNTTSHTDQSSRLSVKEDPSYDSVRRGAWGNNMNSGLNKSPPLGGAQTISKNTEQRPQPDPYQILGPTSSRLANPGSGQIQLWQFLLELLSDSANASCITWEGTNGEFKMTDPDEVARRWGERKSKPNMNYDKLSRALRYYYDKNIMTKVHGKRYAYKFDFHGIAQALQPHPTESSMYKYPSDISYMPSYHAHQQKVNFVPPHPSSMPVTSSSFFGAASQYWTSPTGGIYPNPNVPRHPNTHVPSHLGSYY
# Procedure, shortened: (§1)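 Pools were built from human transcription factors expressed in yeast as GST fusions, captured on glutathione beads and DNA-barcoded, along with a tag-only sample. Incubation with 200 nmole of a 16-mer random double-stranded DNA library lasted 30 min at room temperature in Tris/NaCl/DTT/glycerol buffer, and was followed by washing, 0.1% formaldehyde crosslinking, proximity ligation, PCR amplification and Illumina NextSeq500 sequencing. Binding signal is the quotient of each hexamer's read frequency for a factor and its frequency for the tag-only sample.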
# ELK1 = target: T2, ELK1 (Homo sapiens, UniProt P19419 1-428)
# T2 sequence: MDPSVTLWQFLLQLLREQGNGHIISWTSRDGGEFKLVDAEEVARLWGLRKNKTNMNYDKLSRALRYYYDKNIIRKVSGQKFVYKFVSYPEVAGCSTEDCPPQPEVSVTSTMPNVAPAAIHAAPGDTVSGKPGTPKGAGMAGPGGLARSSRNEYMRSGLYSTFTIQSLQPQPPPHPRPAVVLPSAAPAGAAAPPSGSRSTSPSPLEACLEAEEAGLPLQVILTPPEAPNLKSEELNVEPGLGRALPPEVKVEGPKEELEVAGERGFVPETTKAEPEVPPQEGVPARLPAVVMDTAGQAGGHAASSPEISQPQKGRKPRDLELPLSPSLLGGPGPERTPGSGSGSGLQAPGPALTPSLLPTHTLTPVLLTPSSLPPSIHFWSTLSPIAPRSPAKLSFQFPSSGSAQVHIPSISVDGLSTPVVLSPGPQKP
# Procedure, shortened: as §1
# GABPA = target: T3, GABPA (Homo sapiens, UniProt Q06546 1-454)
# T3 sequence: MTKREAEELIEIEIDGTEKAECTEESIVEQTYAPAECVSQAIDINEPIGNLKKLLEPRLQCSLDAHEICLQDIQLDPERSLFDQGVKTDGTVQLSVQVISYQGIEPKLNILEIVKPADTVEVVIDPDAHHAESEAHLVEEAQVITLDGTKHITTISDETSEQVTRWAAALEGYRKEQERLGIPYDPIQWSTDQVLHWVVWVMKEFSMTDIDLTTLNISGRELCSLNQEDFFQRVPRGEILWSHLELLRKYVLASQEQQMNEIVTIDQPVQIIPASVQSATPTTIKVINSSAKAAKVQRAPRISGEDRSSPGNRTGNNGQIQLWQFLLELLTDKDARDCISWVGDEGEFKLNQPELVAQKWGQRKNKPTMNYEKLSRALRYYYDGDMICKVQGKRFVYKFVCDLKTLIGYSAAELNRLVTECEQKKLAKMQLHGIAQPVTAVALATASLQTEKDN
# Procedure, shortened: as §1
# ERG = target: T4, ERG (Homo sapiens, UniProt P11308 1-479)
# T4 sequence: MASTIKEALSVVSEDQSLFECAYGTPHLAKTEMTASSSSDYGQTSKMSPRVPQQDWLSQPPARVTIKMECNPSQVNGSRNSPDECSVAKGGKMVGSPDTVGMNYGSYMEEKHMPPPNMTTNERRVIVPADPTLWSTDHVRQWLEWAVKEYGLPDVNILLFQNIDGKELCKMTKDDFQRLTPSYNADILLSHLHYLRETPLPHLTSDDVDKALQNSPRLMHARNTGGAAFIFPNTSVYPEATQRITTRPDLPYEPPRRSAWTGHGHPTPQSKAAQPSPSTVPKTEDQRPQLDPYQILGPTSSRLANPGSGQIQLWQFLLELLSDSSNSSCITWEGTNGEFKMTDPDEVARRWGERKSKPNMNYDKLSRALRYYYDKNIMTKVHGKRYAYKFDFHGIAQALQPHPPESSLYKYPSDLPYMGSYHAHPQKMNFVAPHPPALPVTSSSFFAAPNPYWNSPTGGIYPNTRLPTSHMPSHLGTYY
# Procedure, shortened: as §1
# ELF1 = ELF1 (Homo sapiens, UniProt P32519 1-619)
# ELF1, sequence (P32519 whole entry): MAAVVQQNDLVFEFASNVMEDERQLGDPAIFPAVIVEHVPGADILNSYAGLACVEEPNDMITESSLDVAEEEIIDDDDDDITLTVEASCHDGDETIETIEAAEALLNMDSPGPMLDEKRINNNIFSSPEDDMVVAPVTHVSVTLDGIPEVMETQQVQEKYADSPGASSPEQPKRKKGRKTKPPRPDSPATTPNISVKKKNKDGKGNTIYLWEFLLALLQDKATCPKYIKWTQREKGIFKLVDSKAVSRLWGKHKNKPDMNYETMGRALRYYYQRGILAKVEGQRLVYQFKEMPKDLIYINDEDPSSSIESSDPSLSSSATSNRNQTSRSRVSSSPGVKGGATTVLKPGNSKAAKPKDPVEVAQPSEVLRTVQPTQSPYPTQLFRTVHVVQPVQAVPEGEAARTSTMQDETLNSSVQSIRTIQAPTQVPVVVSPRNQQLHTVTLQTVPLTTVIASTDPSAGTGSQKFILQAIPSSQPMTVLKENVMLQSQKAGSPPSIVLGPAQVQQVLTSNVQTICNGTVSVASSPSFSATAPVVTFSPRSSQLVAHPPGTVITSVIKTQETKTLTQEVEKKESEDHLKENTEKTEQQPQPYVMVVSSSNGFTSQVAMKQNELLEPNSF
# Procedure, shortened: as §1
# EHF = target: T5, EHF (Homo sapiens, UniProt Q9NZC4 1-300)
# T5 sequence: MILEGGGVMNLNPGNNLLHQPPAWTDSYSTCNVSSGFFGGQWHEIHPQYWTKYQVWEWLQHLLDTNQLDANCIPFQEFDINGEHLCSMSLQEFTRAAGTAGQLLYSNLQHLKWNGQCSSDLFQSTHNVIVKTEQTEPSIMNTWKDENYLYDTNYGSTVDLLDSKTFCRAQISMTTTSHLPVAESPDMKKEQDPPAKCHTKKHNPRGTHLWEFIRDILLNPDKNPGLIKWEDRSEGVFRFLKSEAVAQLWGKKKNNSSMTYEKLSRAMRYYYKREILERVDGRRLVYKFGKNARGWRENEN
# Procedure, shortened: as §1
# SPI1 = SPI1 (Homo sapiens, UniProt P17947 1-270)
# Procedure, shortened: as §1
# SPIB = SPIB (Homo sapiens, UniProt Q01892 1-262)
# SPIB, sequence (Q01892 whole entry): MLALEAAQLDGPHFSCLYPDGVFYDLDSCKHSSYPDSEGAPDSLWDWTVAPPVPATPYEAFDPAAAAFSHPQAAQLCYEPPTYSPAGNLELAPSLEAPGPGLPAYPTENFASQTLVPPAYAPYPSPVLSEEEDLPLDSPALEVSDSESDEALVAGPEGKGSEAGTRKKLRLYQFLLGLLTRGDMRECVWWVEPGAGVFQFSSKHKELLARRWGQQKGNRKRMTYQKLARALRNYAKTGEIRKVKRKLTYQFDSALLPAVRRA
# Procedure, shortened: as §1
# ELK3 = target: T6, ELK3 (Homo sapiens, UniProt P41970 1-407)
# T6 sequence: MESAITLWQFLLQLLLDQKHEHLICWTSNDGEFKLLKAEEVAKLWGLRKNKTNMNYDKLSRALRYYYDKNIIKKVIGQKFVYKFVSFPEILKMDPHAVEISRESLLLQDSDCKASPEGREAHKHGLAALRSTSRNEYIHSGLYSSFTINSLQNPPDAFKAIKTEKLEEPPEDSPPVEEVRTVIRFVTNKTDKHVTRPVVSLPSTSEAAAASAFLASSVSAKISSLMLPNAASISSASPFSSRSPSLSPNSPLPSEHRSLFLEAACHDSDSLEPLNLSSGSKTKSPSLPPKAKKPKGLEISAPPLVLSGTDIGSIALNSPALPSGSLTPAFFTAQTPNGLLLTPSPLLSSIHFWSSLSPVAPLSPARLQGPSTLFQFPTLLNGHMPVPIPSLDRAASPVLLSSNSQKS
# Procedure, shortened: as §1
# ETV5 = ETV5 (Homo sapiens, UniProt P41161 1-510)
# ETV5, sequence (P41161 whole entry): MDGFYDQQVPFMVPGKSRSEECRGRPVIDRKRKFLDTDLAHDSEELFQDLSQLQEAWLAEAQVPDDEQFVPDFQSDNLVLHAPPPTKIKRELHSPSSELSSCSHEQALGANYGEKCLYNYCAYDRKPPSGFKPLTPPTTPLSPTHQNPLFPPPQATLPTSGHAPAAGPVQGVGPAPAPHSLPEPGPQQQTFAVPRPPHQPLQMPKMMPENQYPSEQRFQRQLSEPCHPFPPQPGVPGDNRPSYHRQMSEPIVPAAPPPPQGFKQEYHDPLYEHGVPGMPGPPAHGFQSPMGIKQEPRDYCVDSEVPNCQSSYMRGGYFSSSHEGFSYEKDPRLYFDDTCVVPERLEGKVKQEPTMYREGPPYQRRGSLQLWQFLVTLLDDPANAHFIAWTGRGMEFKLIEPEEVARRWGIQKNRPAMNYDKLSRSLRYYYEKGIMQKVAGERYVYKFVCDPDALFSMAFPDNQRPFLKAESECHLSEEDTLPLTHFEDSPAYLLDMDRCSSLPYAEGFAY
# Procedure, shortened: as §1
sequence,measurement,setting,value
GGAAGA,binding signal,FLI1,"1.06 fold enrichment (6-mer frequency, TF over GST control)"
same,binding signal,ELK1,"1.16 fold enrichment (6-mer frequency, TF over GST control)"
same,binding signal,GABPA,"1.11 fold enrichment (6-mer frequency, TF over GST control)"
same,binding signal,ERG,"1.2 fold enrichment (6-mer frequency, TF over GST control)"
same,binding signal,ELF1,"1.02 fold enrichment (6-mer frequency, TF over GST control)"
same,binding signal,EHF,"1.3 fold enrichment (6-mer frequency, TF over GST control)"
same,binding signal,SPI1,"1.17 fold enrichment (6-mer frequency, TF over GST control)"
same,binding signal,SPIB,"1.19 fold enrichment (6-mer frequency, TF over GST control)"
same,binding signal,ELK3,"1.19 fold enrichment (6-mer frequency, TF over GST control)"
same,binding signal,ETV5,"1.22 fold enrichment (6-mer frequency, TF over GST control)"
